Assay outcomes: PubChem BioAssay, The Scripps Research Institute Molecular Screening Center
PRMT1 inh: inhibitors of human PRMT1. 1.3% of 370,000 active. AID 652257. inhibition, % at 2.79 µM. recombinant PRMT1, activity-based probe fluorescence polarization;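 active = inhibition above about 21% made by adding two undisclosed values, limit read from the data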
rCAG binder: binds r(CAG) RNA repeats | AID 651821 | 1.3% of 370,000 active | inhibition, % at 3 µM | r(CAG) RNA repeat, TO-PRO-1 dye displacement fluorescence;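 active = inhibition above the plate cutoff, the mean of all test compounds on that plate plus 3 SD, cut at about 35% in these data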;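 also: 0% = DMSO alone and 100% = 100 µM mitoxantrone as full dye displacement; higher means more dye released from RNA so lower well fluorescence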
LEDGF integ inh: blocks HIV-1 LEDGF/p75-dependent DNA integration; TR-FRET IN-LEDGF/p75 DNA integration, Eu/Cy5; inhibition, % at 3.7 µM; 0.64% of 370,000 active; AID 743269;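 active = inhibition above the screen-wide mean plus 3 SD, cut at about 13% in these data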;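 also: signal is the Cy5 over europium emission ratio at 671 and 618 nm; 0% = plate median of compound wells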
UHRF1 MBD2 ctr: UHRF1 methyl-DNA binding inhibition. UHRF1 binding to methylated oligo, TR-FRET. inhibition, % at 4.4 µM. 0.75% of 370,000 active. AID 687016; in the data active = inhibition above about 21%;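 also: UHRF1 SRA domain binding a hemimethylated CpG hairpin DNA probe; 0% = median of test compound wells and 100% = reference inhibitor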
ABHD5 PLIN5 PPI: ABHD5-PLIN5 protein interaction inhibition; Q00G26+Q8WTS1; 0.78% of 360,000 active; Split G. princeps luciferase complementation, luminescence, 4 h; AID 602281; inhibition, % at 4 µM;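 active = inhibition above the mean inhibition across every tested compound plus 3 SD, cut at about 22% in these data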;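 also: 0% = DMSO only wells and the 100% control is not disclosed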
MBD2 inh: inhibitors of human MBD2 binding to methylated oligonucleotide. 0.31% of 370,000 active. Q9UBB5. TR-FRET. inhibition, % at 4.4 µM; in the data active = inhibition above about 13%
rCAG bind conf: r(CAG) RNA repeat binding, confirmation | shares compounds with rCAG binder | TO-PRO-1 dye displacement fluorescence | inhibition, % at 3 µM | 70% of 4,300 active;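 active = inhibition above a per-plate cutoff, the mean inhibition of sample wells plus 3 SD, cut at about 35% in these data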;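 also: loss of TO-PRO-1 fluorescence as compound displaces dye from 1x1 AA loop RNA; 0% = DMSO only wells and 100% = 100 µM mitoxantrone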
DNA CAG counter: disrupts DNA CAG TO-PRO-1 complex, flagging rCAG hits. 94% of 4,300 active. d(CAG) DNA oligo TO-PRO-1 dye displacement, fluorescence. inhibition, % at 3 µM. shares compounds with rCAG binder;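 active = inhibition above its plate's cutoff, the mean test-well inhibition plus 3 SD, cut at about 4.8% in these data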;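 also: 0% = DNA dye mix with DMSO and 100% = 100 µM mitoxantrone; hits displace the dye from DNA and so lower well fluorescence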
* = called active by the depositor; . = not tested or not shown. An excerpt weighted towards active compounds, which were near 4.1% of everything screened.

SMILES	PRMT1 inh	rCAG binder	LEDGF integ inh	UHRF1 MBD2 ctr	ABHD5 PLIN5 PPI	MBD2 inh	rCAG bind conf	DNA CAG counter
COC(=O)[C@]12C[C@H](CC(=O)NCC3CCCCC3)C(=O)N(Cc3ccc(Cl)cc3Cl)C1=C[C@H](COCc1ccccc1)O[C@@H]2C	0	11	-2	2	.	-2	.	.
CCCCC[C@@H]1C=C(C(=O)O)[C@H](c2ccc(F)cc2)N1S(=O)(=O)c1ccc(C)cc1	-1	59*	-4	-4	-5	2	45*	14*
Cc1nc(NS(=O)(=O)c2ccccc2)sc1NC(=O)Nc1ccc(Cl)cc1	7	49*	-10	0	5	0	38*	15*
COc1cccc(-c2csc(NC(=O)Oc3ccccc3)n2)c1	3	3	-2	-2	-7	-2	.	.
C=CCOc1ccc(Br)cc1/C=C1\NC(=S)N(C(C)=O)C1=O	0	66*	3	-8	-6	-11	49*	15*
CCOc1cc(/C=C(/C#N)c2nc3ccccc3[nH]2)ccc1OCc1ccc(C(=O)O)o1	2	49*	0	5	-4	-4	39*	8.6*
COc1ccc(-c2cc(=O)n(-c3nc4ccccc4[nH]3)[nH]2)cc1	-4	39*	3	-5	7	0	15	10*
O=c1[nH]cnc2nn(C3OC(CO)C(O)C3O)nc12 (configuration not stated)	5	0	5	1	.	7	.	.
O=C(Nc1ccncc1)C1(c2ccccc2)CCCC1	-1	-4	-1	1	-5	-3	.	.
CCCC(C(=O)O)N1C(=O)/C(=C2\C(=O)N(C)c3ccccc32)SC1=S (configuration not stated)	4	56*	-5	0	-7	-5	63*	26*
Cc1ccc(S(=O)(=O)N2[C@@H](c3ccccc3)C(C(=O)O)=CC[C@H]2c2cccs2)cc1	1	42*	4	-2	-1	-2	43*	9.4*
O=C(Nc1ccc(-c2csc(Nc3ccc(Cl)cc3)n2)cc1)c1cccc(C(F)(F)F)c1	0	44*	0	-2	.	2	14	11*
O=[N+]([O-])c1ccccc1C(=Nc1ccccc1)c1c(O)cc(O)cc1O	15	45*	7	-7	18	3	12	7.7*
CC1CCCN(CCCNC(=O)c2ccc3c(c2)N(Cc2cccc(Cl)c2)C(=O)c2ccccc2S3=O)C1 (configuration not stated)	-1	6	5	-2	10	-5	.	.
CN1C(=O)c2cc(NC(=O)Cc3ccccc3)ccc2OC[C@H]2O[C@H](CC(=O)O)CC[C@H]21	3	3	-3	0	.	-5	.	.
CCOC(=O)C1CSCCS(=O)(=O)N1Cc1cccc(F)c1 (configuration not stated)	4	0	1	18	.	4	.	.
Cc1ccc(-c2nn(-c3ccccc3)cc2C(=O)Nc2ccc(C(=O)O)cc2)cc1	2	44*	0	1	2	5	37*	8.2*
COC(=O)N1C[C@H](OC(=O)c2ccc(-c3ccccc3)cc2)[C@H]2C[C@@H]1c1ccccc1O2	5	1	1	2	.	1	.	.
O=S(=O)(c1ccccc1F)n1c(CN2CCOCC2)nc2ccccc21	0	2	-1	0	.	0	.	.
Cc1cccc(S(=O)(=O)NC(=O)C2(C)CCN2C(=O)Cc2ccc(-c3ccccc3)cc2)c1 (configuration not stated)	2	53*	-1	0	-10	4	49*	15*
O=C(/C=C(\Nc1cccc(OC(F)F)c1)c1ccccc1)c1ccccc1	2	3	-3	-1	.	0	.	.
S=c1[nH]nc(-c2n[nH]c3c2CCC3)n1N=Cc1ccc(Br)s1	19	22	2	-3	.	-3	.	.
c1cc(-c2nnc3n2N=C(c2ccc4c(c2)OCO4)CS3)ccn1	3	0	-4	6	.	10	.	.
CN(CCCOC(=O)CC1C=CCC1)C1CN(Cc2cn(Cc3ccccc3Cl)nn2)S(=O)(=O)C1 (configuration not stated)	2	3	6	7	.	9	.	.
COc1cc(/C=C2\C(=N)N3N=C(S(C)(=O)=O)SC3=NC2=O)ccc1OC(=O)c1ccco1	1	43*	2	-2	-7	-2	80*	48*
SMILES	PRMT1 inh	rCAG binder	LEDGF integ inh	UHRF1 MBD2 ctr	ABHD5 PLIN5 PPI	MBD2 inh	rCAG bind conf	DNA CAG counter
COC(=O)[C@@]12CCCCC3=C1N(CCC3)C(=O)[C@H]2CC(=O)NCC12CC3CC(CC(C3)C1)C2	3	2	0	-2	.	6	.	.
O=C(N/N=C/C=C/c1ccccc1)c1ccncc1	-3	2	5	-3	1	-10	.	.
CCCc1nc2nc(C)c(NS(=O)(=O)c3ccc(C4CCCCC4)cc3)c(=O)n2[nH]1	-2	59*	3	2	-2	-2	62*	16*
CCOC(=O)CCCNC(=O)OC1CC2CC1[C@H]1CCCCN1[C@H]2Cc1ccccc1 (some centres not stated)	-3	2	4	-3	.	2	.	.
O=C(Nc1ccc(Cl)cc1)c1cc2c(cc1O)[nH]c1ccccc12	5	91*	-2	4	-6	-1	85*	53*
COc1cc(C=NNC(=O)c2ccccc2NS(=O)(=O)c2cccs2)cc(OC)c1O	-1	42*	3	-3	9	-4	51*	12*
O=C(O)CC(NC(=O)C1c2ccccc2Oc2ccccc21)c1ccc(OC2CCCC2)cc1 (configuration not stated)	1	50*	6	2	-8	4	48*	12*
O=C(CCN1C(=O)/C(=C\C=C\c2ccccc2)SC1=S)Nc1ccccc1C(=O)O	4	42*	-1	0	-4	1	88*	57*
Cc1cc(C=O)c(C)n1-c1cccc(C(=O)O)c1	2	0	2	8	-5	4	.	.
Cc1nc2ccc(S(=O)(=O)Nc3ccc(-c4nc5cccnc5s4)cc3)cc2s1	10	53*	1	-2	-1	3	42*	12*
COC(=O)[C@]12C[C@H](CC(=O)NCc3ccc(C)o3)C(=O)N(Cc3ccccc3)C1=C[C@H](C(C)C)O[C@@H]2C1CC1	3	1	1	-2	.	-3	.	.
Cc1noc(NS(=O)(=O)c2ccc(NC(=O)c3cc(S(=O)(=O)Nc4ccc(F)cc4)ccc3Cl)cc2)c1C	2	59*	-1	2	3	8	52*	23*
